# Target: Ribosomal protein S6 kinase alpha-2 (Homo sapiens) (UniProt Q15349)
# Conditions: at 10 µM
# Chain of Ribosomal protein S6 kinase alpha-2 (Homo sapiens) (Q15349 whole entry): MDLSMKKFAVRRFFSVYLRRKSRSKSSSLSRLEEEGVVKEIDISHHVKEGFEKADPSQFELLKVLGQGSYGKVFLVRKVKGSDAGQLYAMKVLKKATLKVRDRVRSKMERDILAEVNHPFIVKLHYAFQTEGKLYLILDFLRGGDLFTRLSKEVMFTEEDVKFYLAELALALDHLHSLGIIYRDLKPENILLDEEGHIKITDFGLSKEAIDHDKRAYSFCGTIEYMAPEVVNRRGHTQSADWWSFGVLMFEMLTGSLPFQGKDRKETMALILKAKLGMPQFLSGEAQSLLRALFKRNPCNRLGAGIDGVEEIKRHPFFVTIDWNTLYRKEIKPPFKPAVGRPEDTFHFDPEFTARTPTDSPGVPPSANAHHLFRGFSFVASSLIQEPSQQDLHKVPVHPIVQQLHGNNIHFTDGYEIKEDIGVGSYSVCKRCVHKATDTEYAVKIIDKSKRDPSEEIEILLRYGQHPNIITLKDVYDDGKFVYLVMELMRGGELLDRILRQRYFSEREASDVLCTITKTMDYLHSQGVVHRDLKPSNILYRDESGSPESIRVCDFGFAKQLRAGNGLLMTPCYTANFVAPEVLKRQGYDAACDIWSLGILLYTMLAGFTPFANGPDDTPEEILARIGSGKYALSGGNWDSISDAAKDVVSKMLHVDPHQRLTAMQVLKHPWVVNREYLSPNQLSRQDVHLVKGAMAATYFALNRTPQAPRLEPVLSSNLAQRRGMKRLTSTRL
row,Compound,residual activity
1,Oc1c2ccccc2c2c3c(cccc13)N=N2,22%
2,Nc1nc(Nc2ccc(S(N)(=O)=O)cc2)nn1C(=S)Nc1c(F)cccc1F,-1%
3,O=C1Nc2ccc(Br)cc2/C1=C\c1cc2c([nH]1)CCCC2,76%
4,Cc1nc(-c2ccccc2)c(-c2ccncc2)o1,92%
5,COc1cc2ncnc(Nc3ccc(O)c(Br)c3)c2cc1OC,7%
6,Nc1cccc(-c2cc3c(Oc4cccc(O)c4)ncnc3[nH]2)c1,27%
7,CCOc1cc2ncnc(Nc3cccc(Br)c3)c2cc1OCC,48%
8,CO[C@H]1C[C@@H]2CC[C@@H](C)[C@@](O)(O2)C(=O)C(=O)N2CCCC[C@H]2C(=O)O[C@H]([C@H](C)C[C@@H]2CC[C@@H](O)[C@H](OC)C2)CC(=O)[C@H](C)/C=C(\C)[C@@H](O)[C@@H](OC)C(=O)[C@H](C)C[C@H](C)/C=C/C=C/C=C/1C,90%
9,COc1cc2ncnc(Nc3ccc(Oc4ccccc4)cc3)c2cc1OC,73%
10,COc1ccc(OC)c2c(=S)c3ccccc3[nH]c12,88%
11,CO[C@H]1[C@@H](OC)C[C@H](C)[C@@H](OC)C2=CC(=O)C=C(NC(=O)/C(C)=C/C=C/[C@H](OC)[C@@H](OC(N)=O)/C(C)=C/[C@@H]1C)C2=O,104%
12,Cc1ccc(NC2=CC(=O)c3sc(C)nc3C2=O)cc1,102%
13,O=C1NC(=O)/C(=C\c2ccc3nccnc3c2)S1,78%
14,O=C1c2ccccc2-[n+]2ccc3c([nH]c4ccccc43)c21,90%
15,COc1ccc(CNc2nc(N(CCO)CCO)nc3c2ncn3C(C)C)cc1,5%
16,CN(C)c1ccc(/C=C2\C(=O)Nc3ccccc32)cc1,25%
17,Oc1ccc(Nc2nc(-c3ccc(Cl)cc3)cs2)cc1,80%
18,CC(C)n1cnc2c(NCc3ccccc3)nc(NCCCO)nc21,72%

row,Compound,residual activity
1,N#Cc1cnc2cnc(NCc3cccnc3)cc2c1Nc1ccc(F)c(Cl)c1,0%
2,CC#CC(=O)Nc1cc2c(Nc3ccc(F)c(Cl)c3)ncnc2cn1,96%
3,Cn1cc(/C=C2\C(=O)Nc3ccc(S(N)(=O)=O)cc32)c2ccccc21,0%
4,NC(=O)c1ccc2[nH]c(-c3ccc(Oc4ccc(Cl)cc4)cc3)nc2c1,5%
5,COc1ccc(C(=O)Nc2sc3c(c2C(N)=O)CCCC3)cc1OC,97%
6,N#CCCc1ccc2c(c1)-c1[nH]c3ccc([N+](=O)[O-])cc3c1CC(=O)N2,1%
7,Cn1cnc2cc3c(Nc4cccc(Br)c4)ncnc3cc21,70%
8,N#C/C(=C(\N)Sc1ccc(N)cc1)c1ccccc1C(F)(F)F,48%
9,Nc1ccc2ncnc(NCCc3ccc(Oc4ccccc4)cc3)c2c1,65%
10,O=c1cc(-c2cccc3c2Sc2ccccc2S3)oc(N2CCOCC2)c1,99%
11,Cc1cc2ncc(-c3ccccc3)nc2cc1C,101%
12,O=C(Nc1cccc(Nc2cc(Nc3cccc(C(F)(F)F)c3)ncn2)c1)C1CC1,55%
13,O=C1NC(=O)c2c1c1c3ccccc3[nH]c1c1[nH]c3cc(Br)ccc3c21,32%
14,O=C(Nc1cccc(Nc2nccc(Nc3cccc(C(F)(F)F)c3)n2)c1)C1CC1,62%
15,Oc1ccc(-c2nc(-c3ccc(F)cc3)c(-c3ccncc3)[nH]2)cc1,68%
16,CC[n+]1c(/C=C/N(C)c2ccccc2)n(-c2ccccc2)c2ccc(-c3nc4ccccc4s3)cc21,97%
17,O=C1NC(=O)c2cc(Nc3ccc(F)cc3)c(Nc3ccc(F)cc3)cc21,78%

# Target: Ribosomal protein S6 kinase alpha-6 (Homo sapiens) (UniProt Q9UK32)
# Conditions: at 1 µM
# Chain of Ribosomal protein S6 kinase alpha-6 (Homo sapiens) (Q9UK32 whole entry): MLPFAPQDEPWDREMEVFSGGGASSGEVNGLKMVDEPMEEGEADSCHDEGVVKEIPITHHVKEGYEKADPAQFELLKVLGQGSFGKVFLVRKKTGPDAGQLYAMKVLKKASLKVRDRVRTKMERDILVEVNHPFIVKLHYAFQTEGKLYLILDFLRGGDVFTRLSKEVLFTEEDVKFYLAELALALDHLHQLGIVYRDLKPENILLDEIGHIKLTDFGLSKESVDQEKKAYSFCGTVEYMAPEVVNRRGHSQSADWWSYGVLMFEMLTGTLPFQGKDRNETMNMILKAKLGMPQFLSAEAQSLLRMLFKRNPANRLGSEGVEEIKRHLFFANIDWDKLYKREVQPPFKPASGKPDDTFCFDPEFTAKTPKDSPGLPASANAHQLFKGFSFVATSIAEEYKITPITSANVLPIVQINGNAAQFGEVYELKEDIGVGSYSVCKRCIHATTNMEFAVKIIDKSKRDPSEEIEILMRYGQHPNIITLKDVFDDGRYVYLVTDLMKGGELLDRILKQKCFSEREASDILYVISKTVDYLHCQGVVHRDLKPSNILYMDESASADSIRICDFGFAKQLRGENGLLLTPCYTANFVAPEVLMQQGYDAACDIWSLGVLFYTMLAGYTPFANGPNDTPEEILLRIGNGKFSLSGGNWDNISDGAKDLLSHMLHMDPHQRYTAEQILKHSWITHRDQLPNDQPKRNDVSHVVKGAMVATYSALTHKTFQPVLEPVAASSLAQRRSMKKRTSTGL
row,Compound,residual activity
1,Oc1c2ccccc2c2c3c(cccc13)N=N2,43%
2,Nc1nc(Nc2ccc(S(N)(=O)=O)cc2)nn1C(=S)Nc1c(F)cccc1F,-2%
3,O=C1Nc2ccc(Br)cc2/C1=C\c1cc2c([nH]1)CCCC2,79%
4,Cc1nc(-c2ccccc2)c(-c2ccncc2)o1,81%
5,COc1cc2ncnc(Nc3ccc(O)c(Br)c3)c2cc1OC,69%
6,Nc1cccc(-c2cc3c(Oc4cccc(O)c4)ncnc3[nH]2)c1,56%
7,CCOc1cc2ncnc(Nc3cccc(Br)c3)c2cc1OCC,92%
8,CO[C@H]1C[C@@H]2CC[C@@H](C)[C@@](O)(O2)C(=O)C(=O)N2CCCC[C@H]2C(=O)O[C@H]([C@H](C)C[C@@H]2CC[C@@H](O)[C@H](OC)C2)CC(=O)[C@H](C)/C=C(\C)[C@@H](O)[C@@H](OC)C(=O)[C@H](C)C[C@H](C)/C=C/C=C/C=C/1C,105%
9,COc1cc2ncnc(Nc3ccc(Oc4ccccc4)cc3)c2cc1OC,102%
10,COc1ccc(OC)c2c(=S)c3ccccc3[nH]c12,98%
11,CO[C@H]1[C@@H](OC)C[C@H](C)[C@@H](OC)C2=CC(=O)C=C(NC(=O)/C(C)=C/C=C/[C@H](OC)[C@@H](OC(N)=O)/C(C)=C/[C@@H]1C)C2=O,113%
12,Cc1ccc(NC2=CC(=O)c3sc(C)nc3C2=O)cc1,72%
13,O=C1NC(=O)/C(=C\c2ccc3nccnc3c2)S1,101%
14,O=C1c2ccccc2-[n+]2ccc3c([nH]c4ccccc43)c21,95%
15,COc1ccc(CNc2nc(N(CCO)CCO)nc3c2ncn3C(C)C)cc1,84%
16,CN(C)c1ccc(/C=C2\C(=O)Nc3ccccc32)cc1,91%
17,Oc1ccc(Nc2nc(-c3ccc(Cl)cc3)cs2)cc1,93%
18,CC(C)n1cnc2c(NCc3ccccc3)nc(NCCCO)nc21,81%

row,Compound,residual activity
1,N#Cc1cnc2cnc(NCc3cccnc3)cc2c1Nc1ccc(F)c(Cl)c1,97%
2,CC#CC(=O)Nc1cc2c(Nc3ccc(F)c(Cl)c3)ncnc2cn1,116%
3,Cn1cc(/C=C2\C(=O)Nc3ccc(S(N)(=O)=O)cc32)c2ccccc21,21%
4,NC(=O)c1ccc2[nH]c(-c3ccc(Oc4ccc(Cl)cc4)cc3)nc2c1,27%
5,COc1ccc(C(=O)Nc2sc3c(c2C(N)=O)CCCC3)cc1OC,118%
6,N#CCCc1ccc2c(c1)-c1[nH]c3ccc([N+](=O)[O-])cc3c1CC(=O)N2,16%
7,Cn1cnc2cc3c(Nc4cccc(Br)c4)ncnc3cc21,115%
8,N#C/C(=C(\N)Sc1ccc(N)cc1)c1ccccc1C(F)(F)F,103%
9,Nc1ccc2ncnc(NCCc3ccc(Oc4ccccc4)cc3)c2c1,66%
10,O=c1cc(-c2cccc3c2Sc2ccccc2S3)oc(N2CCOCC2)c1,96%
11,Cc1cc2ncc(-c3ccccc3)nc2cc1C,97%
12,O=C(Nc1cccc(Nc2cc(Nc3cccc(C(F)(F)F)c3)ncn2)c1)C1CC1,103%
13,O=C1NC(=O)c2c1c1c3ccccc3[nH]c1c1[nH]c3cc(Br)ccc3c21,83%
14,O=C(Nc1cccc(Nc2nccc(Nc3cccc(C(F)(F)F)c3)n2)c1)C1CC1,96%
15,Oc1ccc(-c2nc(-c3ccc(F)cc3)c(-c3ccncc3)[nH]2)cc1,88%
16,CC[n+]1c(/C=C/N(C)c2ccccc2)n(-c2ccccc2)c2ccc(-c3nc4ccccc4s3)cc21,102%
17,O=C1NC(=O)c2cc(Nc3ccc(F)cc3)c(Nc3ccc(F)cc3)cc21,101%

# Source: ChEMBL document CHEMBL2218924, “A broad activity screen in support of a chemogenomic map for kinase signalling research and drug discovery” (Biochem J, 2013)
